Reference: PubChem BioAssay AID2284128 (EPA ToxCast)
The source made the active and inactive calls. The calls were made as follows: active = hit-call score of the fitted dose curve at least 0.9, where 1 is the maximum; inactive = score below 0.9.

Each molecule was assayed against human Phosphatase (PTEN), PTEN (gene 5728) (UniProt P60484) (assay: ERF_TW_ENZ_hPTEN: Eurofins (ERF) Enzymatic LeadHunter Assay for human Phosphatase (PTEN)).
Experimental: ERF_TW_ENZ_hPTEN is a biochemical, single-readout assay that uses extracted gene-proteins in a cell-free assay. Measurements were taken 1 hour after chemical dosing in a 96-well plate. See PTEN Human Phosphatase Enzymatic Assay, Panlabs.ERF_TW_ENZ_hPTEN is an assay component calculated from the ERF_TW_ENZ_hPTEN assay. It is designed to measure enzyme activity using a type of enzyme reporter as detected by fluorescence intensity with spectrophotometry technology.Data from the assay component ERF_TW_ENZ_hPTEN was analyzed at the assay endpoint, ERF_TW_ENZ_hPTEN, in the positive analysis fitting direction relative to DMSO as the negative control and baseline of activity. Using a type of enzyme reporter, loss-of-signal activity can be used to understand changes in enzymatic activity as they relate to gene PTEN. To generalize the intended target to other relatable targets, this assay endpoint is annotated to the phosphatase intended target family, where the subfamily is dual-specific phosphatase.
Human recombinant phosphatase PTEN expressed in E. coli is used. Test compound and/or vehicle is preincubated with 2 ug/ml enzymedouble dagger for 15 minutes at 37C in modified Tris-HCl buffer pH 8.5. The reaction is initiated by addition of 100 uM DiFMUP for 60 minutes. Determination of the amount of DiFMU formed is read spectrofluorimetrically at 358 nm/450 nm. […]

Chain of human Phosphatase (PTEN), PTEN (gene 5728) (P60484 whole entry, looked up): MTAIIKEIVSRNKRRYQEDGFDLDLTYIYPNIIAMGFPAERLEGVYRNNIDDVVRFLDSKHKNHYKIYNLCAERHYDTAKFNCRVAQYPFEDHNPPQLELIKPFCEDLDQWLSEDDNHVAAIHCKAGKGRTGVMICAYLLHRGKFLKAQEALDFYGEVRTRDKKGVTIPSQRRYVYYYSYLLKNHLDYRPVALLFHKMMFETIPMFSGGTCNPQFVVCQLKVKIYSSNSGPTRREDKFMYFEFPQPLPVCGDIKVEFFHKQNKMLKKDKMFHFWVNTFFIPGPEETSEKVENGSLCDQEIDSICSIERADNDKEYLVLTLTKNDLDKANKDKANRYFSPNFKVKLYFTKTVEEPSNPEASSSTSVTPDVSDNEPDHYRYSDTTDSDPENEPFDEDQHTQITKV

Row | Structure (SMILES) | AC50
1 | O=C(/C=C/c1ccc(O)cc1)CC(=O)/C=C/c1ccc(O)cc1 | 5 µM (active)
